Records with an inconclusive call do not appear. The source made the active and inactive calls. Unless noted, calls come from the whole dose curve.
Legend:
[1] = Cell Viability - BJ (AID 421); conditions: BJ fibroblast viability, qHTS;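 note: potency is the fitted concentration of half-maximal effect; cells exposed to compound for 40 hours at 37 °C before readout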
How it was run: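 Quantitative HTS: ATP depletion in BJ cells after 40 hr compound exposure in complete culture medium, detected with CellTiter-Glo; AC50 from standard Hill fits.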

[2] = Cell Viability - Jurkat (AID 426;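 active = dose-dependent loss of cell ATP signal giving a full or clear fitted curve, ranked by lower potency value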;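 note: potency is the fitted concentration of half-maximal effect; cells exposed to compound for 40 hours at 37 °C before ATP read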); conditions: qHTS
How it was run: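 Cells of the human T-cell leukemia line Jurkat (E6-1) are seeded at 5000 per well, treated with compound across a concentration range for 40 hours at 37 °C, then lysed with CellTiter-Glo; luminescence reports ATP.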

[3] = Cell Viability - Hek293 (AID 427;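 active = compounds whose dose-response curve shows a full or clear partial loss of cell viability, called from curve shape rather than a numeric limit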;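 note: potency is the fitted concentration of half-maximal effect; cells exposed to compound for 40 hours at 37 °C before reading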); conditions: qHTS
How it was run: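 AC50 values derive from Hill-modelled concentration-response of ATP-based luminescence, normalized between DMSO-only and 100 uM tamoxifen controls. Cells were exposed in complete culture medium for 40 hr at 37 °C before detection.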

[4] = Cell Viability - HepG2 (AID 433); conditions: qHTS;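 note: potency is the fitted concentration of half-maximal effect; potency for ATP loss meaning cytotoxicity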
How it was run: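 Cytotoxicity is scored as loss of intracellular ATP in HepG2 cells exposed to compounds for 40 h. Concentration-response curves, normalized to DMSO and 100 uM tamoxifen, give AC50 values.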

[5] = Cell Viability - MRC5 (AID 434); conditions: MRC5 lung fibroblast viability, qHTS;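 note: potency is the fitted concentration of half-maximal effect; potency reflects cytotoxicity seen as loss of intracellular ATP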
How it was run: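 ATP luminescence read-out (CellTiter-Glo, 20 min RT) after 40 hr, 37 °C compound exposure of 1500 MRC5 cells/well. Data normalized to DMSO (basal) and 100 uM tamoxifen (100% inhibition); AC50 from standard Hill equation.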

[6] = Cell Viability - SK-N-SH (AID 435); conditions: SK-N-SH neuroblastoma cell viability qHTS;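 note: potency is the fitted concentration of half-maximal effect; compound exposure lasted 40 h at 37 °C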
How it was run: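 Cells seeded at 1500 per well and incubated 5 hr at 37 °C. Compound added, then 40 hr at 37 °C. CellTiter-Glo added, 20 min at room temperature, luminescence read.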

[7] = target: Mitogen-activated protein kinase 10 (Mus musculus) (UniProt Q61831); test: JNK3 AlphaScreen Assay (AID 530; active = well fitted curve in either direction with a large enough effect, not every such curve was filed as active;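 note: kinase came from lysate of stimulated human HepG2 cells; signal reports phosphorylation of biotinylated GST-cJun 1-79 at Ser73 with 10 µM ATP; % is set by controls: 0 for no effect and ±100 for the full control effect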); conditions: JNK3 lysate, c-Jun phosphorylation; series mostly up to 57.1 µM
How it was run: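 Activity was read by AlphaScreen after JNK3-containing HepG2 lysate (cytokine pre-activated) phosphorylated biotinylated GST-cJun with 10 uM ATP at room temperature. Phospho-Ser73 cJun antibody with Protein-A acceptor beads provided detection.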

[8] = Cell Viability - N2a (AID 540; active = well fitted curve in the direction sought with a large enough effect; an effect the other way counts as inactive or inconclusive;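 note: cells exposed to compound for 40 h at 37 °C; plate controls were DMSO alone for no effect and tamoxifen control for full effect; nearly all actives have a fitted effect of over 45% in size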); conditions: N2a mouse neuroblastoma cell viability; activity change, negative = cytotoxicity: at 92.2 µM (top of the series)
How it was run: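 Cytotoxicity was scored as loss of cellular ATP in N2a cells, a mouse neuroblastoma line. Compounds are applied in a qHTS concentration series for 40 hr at 37 °C.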

[9] = Cell Viability - NIH 3T3 (AID 541; active = well fitted curve in the direction sought with a large enough effect; an effect the other way counts as inactive or inconclusive;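 note: plate controls were DMSO alone for no effect and tamoxifen positive control for full effect; nearly all actives have a fitted effect of over 25% in size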); conditions: NIH 3T3 cell viability, qHTS; activity change, negative = cytotoxicity: at 92.2 µM (top of the series)
How it was run: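 Cells seeded at 1000/well, rested 5 hr at 37 °C, then dosed and incubated 40 hr at 37 °C. CellTiter-Glo added, 20 min room temperature, luminescence read. AC50 by Hill fit.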

[10] = Cell Viability - HUV-EC-C (AID 542; active = well fitted curve in the direction sought with a large enough effect; an effect the other way counts as inactive or inconclusive; note: % is set by controls: 0 for no effect and ±100 for the full control effect; nearly all actives have a fitted effect of over 35% in size); conditions: HUV-EC-C endothelial cell viability, qHTS; series mostly up to 92.2 µM
How it was run: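 Cells were seeded at 1000 per well and incubated 5 hr at 37 °C before compound addition. After 40 hr at 37 °C, CellTiter-Glo reagent was added for 20 min and luminescence read. AC50 values came from Hill-equation modelling.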

O=C(O)CN(CC(=O)O)CC(=O)O
inactive: Potency [1] > 92 µM | Potency [2] > 92 µM | Potency [3] > 92 µM | Potency [4] > 92 µM | Potency [5] > 92 µM | Potency [6] > 92 µM | outcome [7] | activity change, negative = cytotoxicity [8] -5.01% | Potency [9]

Cc1cc([N+](=O)[O-])ccc1N
inactive: Potency [1] > 92 µM | Potency [2] > 92 µM | Potency [3] > 92 µM | Potency [4] > 92 µM | Potency [5] > 92 µM | Potency [6] > 92 µM | outcome [7] | activity change, negative = cytotoxicity [8] -8.91%

Cc1cccc(C)c1O
inactive: Potency [1] > 92 µM | Potency [2] > 92 µM | Potency [3] > 92 µM | Potency [4] > 92 µM | Potency [5] > 92 µM | Potency [6] > 92 µM | outcome [7] | activity change, negative = cytotoxicity [8] -7.98% | Potency [9]

O=C1OC(=O)c2c(Cl)c(Cl)c(Cl)c(Cl)c21
inactive: Potency [1] > 92 µM | Potency [2] > 92 µM | Potency [3] > 92 µM | Potency [4] > 92 µM | Potency [5] > 92 µM | Potency [6] > 92 µM | outcome [7] | activity change, negative = cytotoxicity [8] 4.39% | Potency [9]

O=[N+]([O-])c1cc(C(F)(F)F)ccc1Cl
inactive: Potency [1] > 92 µM | Potency [2] > 92 µM | Potency [3] > 92 µM | Potency [4] > 92 µM | Potency [5] > 92 µM | Potency [6] > 92 µM | outcome [7] | activity change, negative = cytotoxicity [8] 4.62% | Potency [9] | Potency [10]

Cc1ccccc1C(N)=O
inactive: Potency [1] > 92 µM | Potency [2] > 92 µM | Potency [3] > 92 µM | Potency [4] > 92 µM | Potency [5] > 92 µM | Potency [6] > 92 µM | outcome [7] | activity change, negative = cytotoxicity [8] -9.85% | Potency [9] | Potency [10]

CCCCC(C=O)CC (stereo not given)
inactive: Potency [1] > 92 µM | Potency [2] > 92 µM | Potency [3] > 92 µM | Potency [4] > 92 µM | Potency [5] > 92 µM | Potency [6] > 92 µM | outcome [7] | activity change, negative = cytotoxicity [8] 2.46% | Potency [9] | Potency [10]

CN(C)c1cccc(O)c1
inactive: Potency [1] > 92 µM | Potency [2] > 92 µM | Potency [3] > 92 µM | Potency [4] > 92 µM | Potency [5] > 92 µM | Potency [6] > 92 µM | outcome [7] | activity change, negative = cytotoxicity [8] -1.51% | Potency [9] | Potency [10]

CC(O)COC(C)(C)C (stereo not given)
inactive: Potency [1] > 92 µM | Potency [2] > 92 µM | Potency [3] > 92 µM | Potency [4] > 92 µM | Potency [5] > 92 µM | Potency [6] > 92 µM | outcome [7] | activity change, negative = cytotoxicity [8] 1.08% | Potency [9] | Potency [10]

O=C(O)c1c(Cl)cccc1Cl
inactive: Potency [1] > 92 µM | Potency [2] > 92 µM | Potency [3] > 92 µM | Potency [4] > 92 µM | Potency [5] > 92 µM | Potency [6] > 92 µM | outcome [7] | activity change, negative = cytotoxicity [8] -6.78% | Potency [9] | Potency [10]

C/C=C(/C)C#N
inactive: Potency [1] > 92 µM | Potency [2] > 92 µM | Potency [3] > 92 µM | Potency [4] > 92 µM | Potency [5] > 92 µM | Potency [6] > 92 µM | outcome [7] | activity change, negative = cytotoxicity [8] -3.64% | Potency [9] | Potency [10]

N#CC1(O)CCCCC1
inactive: Potency [1] > 92 µM | Potency [2] > 92 µM | Potency [3] > 92 µM | Potency [4] > 92 µM | Potency [5] > 92 µM | Potency [6] > 92 µM | outcome [7] | activity change, negative = cytotoxicity [8] 14.1% | Potency [9] | Potency [10]

Cc1cccc(C)c1[N+](=O)[O-]
inactive: Potency [1] > 92 µM | Potency [2] > 92 µM | Potency [3] > 92 µM | Potency [4] > 92 µM | Potency [5] > 92 µM | Potency [6] > 92 µM | outcome [7] | activity change, negative = cytotoxicity [8] -11.3% | Potency [9] | Potency [10]

CC(C=O)Cc1ccc(C(C)(C)C)cc1 (stereo not given)
inactive: Potency [1] > 92 µM | Potency [2] > 92 µM | Potency [3] > 92 µM | Potency [4] > 92 µM | Potency [5] > 92 µM | Potency [6] > 92 µM | outcome [7] | activity change, negative = cytotoxicity [8] -7.79% | Potency [9] | Potency [10]

O=Cc1ccccc1Cl
inactive: Potency [1] > 92 µM | Potency [2] > 92 µM | Potency [3] > 92 µM | Potency [4] > 92 µM | Potency [5] > 92 µM | Potency [6] > 92 µM | outcome [7] | activity change, negative = cytotoxicity [8] -4.91% | Potency [9] | Potency [10]

CCCC=O
inactive: Potency [1] > 92 µM | Potency [2] > 92 µM | Potency [3] > 92 µM | Potency [4] > 92 µM | Potency [5] > 92 µM | Potency [6] > 92 µM | outcome [7] | activity change, negative = cytotoxicity [8] -20.1% | Potency [9] | Potency [10]

C=C(C)C(=O)OCCCCCCCCCC
inactive: Potency [1] > 92 µM | Potency [2] > 92 µM | Potency [3] > 92 µM | Potency [4] > 92 µM | Potency [5] > 92 µM | Potency [6] > 92 µM | outcome [7] | activity change, negative = cytotoxicity [8] 3.17% | Potency [9] | Potency [10]

— PubChem BioAssay (NCATS)
